# Assay outcomes from PubChem BioAssay.
# BRCA1 expr act: qHTS Assay to Identify Small Molecule Activators of BRCA1 Expression | MCF7-BRCA1-FFLuc reporter, luminescence, 48 h; response scale: scaled: vehicle 0%, 10 µM genistein 100% | Potency, µM (titrated, usually from 46.1 µM), inactives show at the top dose activation, most hits filed as activators | 380,000 tested, 1.1% active | AID 624202, 2012; also: potency is read from the fitted curve at half-maximal effect; nearly all actives have a fitted effect of over 80% in size
#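 MCF7-BRCA1-FFLuc, 2000 cells/well; 2 h attach, 37 °C/5% CO2; compound 48 h; luciferase substrate 15 min; luminescence end-point. Norm. to genistein 10 microM max activation and DMSO; concentration-response curves fitted.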
# LDHA block: qHTS assay for inhibitors of human lactate dehydrogenase; L-lactate dehydrogenase A chain (Homo sapiens), P00338; purified LDHA, NADH/diaphorase-resazurin fluorescence; hits give low values; activity change, % (values are at about 110 or 230 µM); 480,000 tested, 0.15% active; in the data active = activity change below about -30%; inconclusive = mostly about -25% to -30%;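 also: plate controls were DMSO wells for no effect and wells without enzyme for full effect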
#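 Human LDH5 (2 nM) was incubated with 0.06 mM NADH and 0.2 mM pyruvate for 5 min at room temperature in Tris pH 7.4. Remaining NADH was coupled through diaphorase/resazurin, and resorufin fluorescence was read at 0 and 20 min.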
# RGS4 inhibitor: Inhibitors of Regulator of G Protein Signaling (RGS) 4: qHTS. Potency, µM (highest dose often 114 µM), for inactives: top-dose activity change, negative = inhibition, usual class: inhibitors. Transcreener GDP fluorescence polarization, RGS4-accelerated GTP hydrolysis. Regulator of G-protein signaling 4 (Homo sapiens), P49798. 390,000 tested, 0.039% active; also: potency is read from the fitted curve at half-maximal effect; % is scaled to controls: 0 for no effect and ±100 for the full control effect; nearly all actives have a fitted effect of over 75% in size
#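 MLSMR compounds (23 nl, pin-transferred) preincubated 10 min at room temperature with a 500nM (2x) first reagent, then RGS4 at 900nM (2x) plus Transcreener GDP mix added; fluorescence polarization (620/688 nm) read before and after 90 min at 30 °C.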
# PTHR1 ag: qHTS for PTHR1 Agonists: Primary Screen. Parathyroid hormone/parathyroid hormone-related peptide receptor (Homo sapiens), Q03431. HEK293 GP2 PTHR1 cells, GloSensor cAMP luminescence, 1 h. Potency, µM (highest dose often 115 µM), for the others: at the highest dose activation, actives largely listed as activators. 410,000 tested, 0.075% active. AID 743266, 2014; also: potency is read from the fitted curve at half-maximal effect; nearly all actives have a fitted effect of over 55% in size
# Target sequence (Q03431 whole entry, looked up): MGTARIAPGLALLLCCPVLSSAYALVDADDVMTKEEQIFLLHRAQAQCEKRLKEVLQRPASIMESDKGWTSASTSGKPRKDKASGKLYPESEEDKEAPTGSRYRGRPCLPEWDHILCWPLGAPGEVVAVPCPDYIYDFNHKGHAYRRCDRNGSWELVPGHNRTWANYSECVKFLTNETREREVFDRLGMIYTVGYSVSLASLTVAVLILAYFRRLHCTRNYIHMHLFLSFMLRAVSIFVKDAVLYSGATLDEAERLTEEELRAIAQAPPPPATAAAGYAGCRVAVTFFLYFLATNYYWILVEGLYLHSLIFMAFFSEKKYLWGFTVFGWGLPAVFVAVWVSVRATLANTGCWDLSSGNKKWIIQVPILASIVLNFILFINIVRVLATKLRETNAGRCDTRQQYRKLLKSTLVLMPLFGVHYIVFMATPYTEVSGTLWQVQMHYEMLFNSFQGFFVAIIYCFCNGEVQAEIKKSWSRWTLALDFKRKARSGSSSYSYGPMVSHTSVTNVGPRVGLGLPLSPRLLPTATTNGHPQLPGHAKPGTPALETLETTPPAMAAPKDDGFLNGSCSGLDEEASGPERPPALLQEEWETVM
#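 HEK-293-derived GP2 cells expressing PTHR1 and a GloSensor cAMP reporter, 3,000/well, plated overnight, given luciferin plus IBMX (each 0.5 mM as added) for 1 h at 37 °C, then compound for 1 h at 37 °C. Luminescence was read after 15 min at room temperature.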
# p53 reactivator: qHTS assay for re-activators of p53 using a Luc reporter | H1299 p53-A138V BP100-luciferase reporter, luminescence, 24 h | 320,000 tested, 0.063% active | Potency, µM (doses to about 92.2 µM), inactives show at the top dose activity change, positive = activation, most hits filed as activators; also: potency is read from the fitted curve at half-maximal effect; % of control where 0% means no effect; nearly all actives have a fitted effect of over 45% in size
#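 p53-null H1299 cells stably carrying temperature-sensitive p53-A138V and a BP100-luciferase reporter were pinned with compounds (4-point, 1:5 series) and held 24 hrs at 37 deg C. Luminescence was read 10 min after detection reagent.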
# The depositor's hits bear a star; i = inactive; u = inconclusive; x = no result shown; [ ] = dose if it differs, or a comment. In the library only some 1.1% were active in any assay of this set; here they are far more common. Unless noted, calls follow the shape of the dose curve; as a rule, active = well fitted curve in the direction sought with a large enough effect; inconclusive = small, poorly fitted or top-dose-only effect, or another doubt; inactive = no such curve, though single readings can be large; an effect the other way counts as inactive or inconclusive.
SMILES,BRCA1 expr act,LDHA block,RGS4 inhibitor,PTHR1 ag,p53 reactivator
Cc1ccc2cc3cc(C(=O)NC4CCCCC4)oc3nc2c1,3.98µM*,-5.8,-12.9%,-36.6%,21.9%
Cc1sc(-c2cccc(O)c2)nc1-c1ccccc1,x,-0.6,x,x,x
O=C(CCS(=O)(=O)c1ccc(Br)cc1)N1CCN(c2ccccc2)CC1,-9.9%,2.8,-5.7%,-10.8%,-3.9%
CCOc1ccc(C(=S)NC2CCCCC2)cc1,10µM*,1.0,-35.5%,-28.7%,u
CC(c1ccccc1)N(C)C(=O)COC(=O)c1cc2ccccc2[nH]1 (configuration not stated),x,13.6,x,x,x
Cc1ccc(OCC(=O)N2CCc3ccccc3C2)c(Br)c1,12.6µM*,0.4,9.1%,-40.3%,15.7%
CCOC(=O)c1cnn2c(C)cc(-c3ccc(F)cc3)nc12,2.82µM*,-3.4,11.6%,-17.6%,u
O=C(CN1CCN(S(=O)(=O)c2ccccc2F)CC1)N1CCc2ccccc2C1,-10.8%,-46.9*,39.7%,i,13.0%
CN(C)S(=O)(=O)N1CCc2ccc(NC(=O)c3ccccc3Cl)cc2C1,76.9%,-4.8,-3.5%,-15.3%,x
Cn1c(O)c(/C=C2\C=Nc3ccccc32)sc1=Nc1ccc(C(=O)O)cc1,-72.8%,-35.1*,-20.1%,-3.6%,-4.2%
CCOc1ccc(C(=S)N2CCCC2)cc1OC,25.8%,-5.8,27.6%,i,-3.0%
O=C(CCCOc1ccc(Cl)cc1Cl)Nc1ccccc1C(=O)O,6.31µM*,-3.5,-3.8%,-21.4%,u
CCCn1nc(C(=O)Nc2ccc(Cl)cc2)c2ccccc2c1=O,x,6.0,x,x,x
O=C(Nc1ccccc1Cl)NC1CCCCCCC1,14.1µM*,1.2,17.1%,-11.6%,u
Cc1ccc(OCc2cc(C(=O)N(C)CCc3ccccn3)no2)cc1C,8.91µM*,-1.0,-12.8%,-27.0%,u
C/C(N)=C(/C#N)C(=O)CSc1nnc(Nc2c(C)cccc2C)s1,-2.5%,5.0,-7.6%,-0.7%[57.5 µM],-0.8%
CC1CC1C(=O)NC1CCC(c2ccccc2)CC1 (configuration not stated),x,-4.3,x,x,x
CCOc1ccc(-c2ccc(SCC)nn2)cc1,56.9%,-5.5,-5.9%,-31.9%,-3.0%
Cc1ccc(Nc2nc(N)nc(COC(=O)C3=COCCO3)n2)cc1,3.98µM*,0.5,10.0%,u,u
c1cncc(CNCCCn2ccnc2)c1,x,-1.0,x,x,x
CS(=O)(=O)N1CCc2cc(C(=O)Nc3cccc(F)c3)ccc21,11.2µM*,-6.5,22.8%,i,x
CC1CCN(CCCOc2ccc(Cl)cc2Br)CC1,71.5%,-11.0,-10.0%,-18.2%,15.0%
N#C/C(=C\c1ccc(-c2cccc(C(=O)O)c2)o1)c1nc2ccccc2[nH]1,x,30.6,x,x,x
CC1CCN(CCOCCOc2ccc(Cl)cc2Br)CC1,-0.4%,-33.7*,-2.9%,u,-9.3%
Cc1ccc(-c2noc(C3CCCN(C(=O)c4ccccc4Br)C3)n2)o1 (configuration not stated),10µM*,-1.1,-14.5%,i,18.4%
SMILES,BRCA1 expr act,LDHA block,RGS4 inhibitor,PTHR1 ag,p53 reactivator
Cc1ccc(N=Nc2c(N)n[nH]c2N)cc1,10µM*,-1.3,-1.9%,-7.5%,24.6%
O=C(Nc1ccc(Cl)cc1)OCc1ccccn1,3.55µM*,-2.8,12.9%[56.9 µM],-11.1%[57.5 µM],u
CCn1cc(S(=O)(=O)CC(=O)Nc2ccc3c(c2)OCCO3)c2ccccc21,1.9%,10.4,-42.4%,i,-3.3%
CCn1nc(C(=O)OCC(=O)Nc2nc(-c3ccc(C)c(C)c3)cs2)c2ccccc2c1=O,x,-5.4,x,x,x
O=C(CSc1nc2ccccc2n1S(=O)(=O)c1ccccc1)N1CCCCC1,14.1µM*,-0.7,1.4%,i,4.1%
CC1CCCCN1Cc1cc(=O)oc2cc(-c3ccccc3)c(O)cc12 (configuration not stated),x,18.9,x,x,x
Cc1n[nH]c(C)c1C(C)N (configuration not stated),x,-0.7,x,x,x
Nc1nonc1-c1noc(N2CCCCC2)n1,10µM*,-6.2,47.7%,-5.2%,18.0%
